Bioassay records from PubChem BioAssay.
TWEAK Fn14 block – TWEAK-Fn14 signaling inhibition. TWEAK-stimulated Fn14 reporter cells, luciferase luminescence, 8 h. inhibition, % at 10 µM. 360,000 compounds, 2% hits. AID 1159606; in the data active = inhibition above about 50%
CF NFkB block – inhibitors of cystic fibrosis induced NF-kB; inhibition, % at 5 µM; 360,000 compounds, 0.86% hits; KKLEB NF-kB-GFP reporter, PAF-induced, GFP fluorescence overnight;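 active = at least 50% inhibition at 5 µM, scaled per plate between neutral and stimulator controls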;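 also: PAF is a Pseudomonas aeruginosa culture filtrate used as stimulus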
HIF-2a inh – inhibitors of HIF-2a. 786-0 RCC cells HIF-2a reporter, luciferase luminescence, overnight. inhibition, % at 18.8 µM. 360,000 compounds, 0.72% hits. AID 624352;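 active = inhibition of the luminescence signal of 40% or more relative to plate controls, in a single-dose primary screen at 18.75 µM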
KKLEB cytotox – reduces viability of KKLEB cystic fibrosis airway cells; KKLEB CF airway cells viability, ATPlite luminescence, overnight; hits give low values; cells stimulated with P. aeruginosa culture filtrate; activity change (cytotoxicity), % at 5 µM; 360,000 compounds, 0.36% hits;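 active = corrected activity change at or below -50% at 5 µM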
Peg3 promoter – reduces Peg3 promoter-driven luciferase expression in HeLa; HeLa PEG-Prom luciferase reporter, luminescence, overnight; inhibition, % at 20 µM; 360,000 compounds, 1.7% hits; AID 588405;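 active = inhibition of at least 50% at 20 µM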
TROY NFkB inh – inhibitors of TROY-dependent NF-kB signaling; Q293 LMP1-TROYcd NF-kB luciferase reporter, 4 h; inhibition, % at 10 µM; 360,000 compounds, 0.98% hits;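 active = compounds whose plate-normalised and pattern-corrected inhibition of the luciferase reporter signal at the single screening dose is 50% or more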
A number is an active result; . = inactive; / = not tested or not shown. In the library only some 4% were active in any assay of this set; here they are far more common.

SMILES	TWEAK Fn14 block	CF NFkB block	HIF-2a inh	KKLEB cytotox	Peg3 promoter	TROY NFkB inh
CCCCCCc1cc2cc(C(=O)Nc3ccccc3)c(=O)oc2cc1O	69	79	.	-83	.	50
CCC(C)NC(=O)c1c(N)n(/N=C/c2ccccn2)c2nc3ccccc3nc12 (stereo not given)	64	.	.	.	.	.
CCOC(=O)C[C@@H](C#N)NC(=O)[C@@H]1CCCN1C(=O)[C@@H](NC(=O)c1ccc(N)c(Cl)c1)C(C)(C)C	.	.	.	.	.	.
CN(CC(=O)Nc1ccccc1Br)C(=O)CN1CCN(c2ccccc2Cl)CC1	.	.	.	.	.	.
CCCCN=C1NN=C(c2ccc(C)c(C)c2)CS1	.	.	.	.	.	.
C[C@H](NC(=O)C[C@@H]1C=C[C@@H](NC(=O)CN2CCOCC2)[C@@H](CO)O1)c1ccccc1	/	/	.	/	/	/
O=C(C=Cc1ccccc1Cl)c1ccccc1	.	.	.	.	.	.
Cc1ccc(C(=O)Nc2ncc(C)s2)s1	57.3	.	.	.	.	.
CCN(CC)C(=O)c1ccc2nc3ccccc3nc2c1	.	.	.	.	.	.
Cc1ccccc1N=C1NN=C(c2ccccc2F)CS1	68	.	.	.	.	57
Cc1ccc(C(=O)CSc2nc3cccnc3n2C)cc1	.	.	.	.	.	.
Cc1sc2ncnc(Sc3nnnn3-c3ccccc3)c2c1C	101	80	.	-54	72	67
CN(C)CCCn1c(N)c(S(=O)(=O)c2ccccc2)c2nc3ccccc3nc21	.	.	.	.	.	.
Cc1ccc(NS(=O)(=O)c2cc(Br)cnc2N)c(Cl)c1	.	.	.	.	.	.
COc1ccc(C(=O)N2CCNC(=O)C2CC(=O)Nc2ccc(C)cc2)cc1 (stereo not given)	54.7	.	.	.	.	.
CCOC(=O)C1=C(c2ccccc2)NC(SCC(=O)Nc2ccccc2C)=C(C#N)C1c1ccco1 (stereo not given)	51	.	.	.	.	.
CC1CCC(NC(=O)COC(=O)c2ccco2)CC1 (stereo not given)	.	.	.	.	.	.
CCOc1cc(-c2sc(Nc3ccccc3)n[n+]2C)ccc1OC	.	.	.	.	.	.
COc1c(-c2ccc([N+](=O)[O-])cc2[N+](=O)[O-])c(=O)n(C)c(=O)n1C	.	.	.	.	.	.
CCc1nnc(NC(=O)c2ccc(Cl)c(S(=O)(=O)N3CCc4ccccc4C3)c2)s1	.	.	.	.	.	55
CCCCOc1ccc(CSC(=N)N)cc1Cl	.	.	.	.	93	.
O=C(N/N=C/c1ccc2cccc(OCc3ccccc3)c2n1)c1ccc(Br)cc1	66	.	.	.	.	.
CC(C)C[C@H]1CN([C@@H](CC(C)C)CN2CCC[C@@H]2CN2C(=S)NC[C@@H]2Cc2ccc(O)cc2)C(=S)N1CC1CCCCC1	.	65	.	-55	95	.
CCCCN(C(=O)c1ccco1)c1c(N)n(CCC)c(=O)[nH]c1=O	.	.	.	.	.	.
CCC(=O)c1ccc(OCc2cn(CC(=O)c3ccc(O)cc3)nn2)cc1	.	.	.	.	.	.
SMILES	TWEAK Fn14 block	CF NFkB block	HIF-2a inh	KKLEB cytotox	Peg3 promoter	TROY NFkB inh
O=C(OCc1nc2scc(-c3ccccc3)c2c(=O)[nH]1)c1cc([N+](=O)[O-])ccc1Cl	63	.	.	.	.	.
COc1ccc(-c2cc(C3CC3)nc(SCC(=O)c3cccs3)c2C#N)cc1	.	.	.	.	.	.
O=c1c2c(-c3ccccc3)csc2nc2c3ccccc3c(NCCN3CCOCC3)nn12	.	.	.	.	108	.
COCCn1c(Cc2ccccc2)nnc1SCC(=O)Nc1oc(C)c2c(C)n[nH]c(=O)c12	.	.	.	.	.	57.5
CN(C)c1nc(N/N=C\c2ccc(Cl)c([N+](=O)[O-])c2)nc(Nc2ccc(F)cc2)n1	.	.	.	.	65	.
CC(C)(C)c1cc[n+](/C(C(=S)Nc2ccccc2F)=C(/[O-])c2ccc3c(c2)OCCO3)cc1	.	.	.	.	.	.
Cc1nn(C)cc1S(=O)(=O)NCc1ccccc1Cl	.	.	.	.	.	.
CCN(C(C)=O)c1cnc(C=NNC(N)=S)c2ccccc12	.	.	.	.	53.6	.
O=C(Nc1ccc(-c2nc3ccccc3o2)cc1)C1CCCO1 (stereo not given)	.	.	.	.	.	.
COc1ccc(-c2cnc3c(NC=O)cc(-c4ccc(F)cc4)cn23)cc1OC	.	66	.	-52	.	.
Cc1cccc(C(=O)n2c(=S)nc3cc(C)ccn32)c1	85	.	.	.	.	71
O=C(NC1CCCC1)C(C1CC1)n1c(-c2ccccn2)nc2ccccc21 (stereo not given)	/	/	.	/	/	/
O=C(CCS(=O)(=O)c1ccccc1)Nc1nc2c(s1)COc1ccccc1-2	.	.	.	.	92.5	.
Oc1c(Br)cc(Br)cc1C=Nc1ccc2c(c1)OCCO2	65.1	.	.	.	.	67.3
CCC1(C)Cc2c(sc3nnn(CC(=O)Nc4ccc(C)cc4)c(=O)c23)CO1 (stereo not given)	.	.	.	.	.	.
CC12CCC(O)CC1=CCC1C2CCC2(C)C3=NN=CC3CC12 (stereo not given)	.	.	.	.	51	.
O=S(=O)(Nc1c(O)ccc2ccccc12)c1ccc(F)cc1	.	.	.	.	.	54
Cc1cccc(C(=O)N[C@H](C(=O)Nc2nnc(C3CC3)s2)C(C)C)c1	.	.	.	.	.	.
CCOC(=O)Nc1cc(C(=O)OCC)c(C)nc1C	76	.	.	.	.	/
COc1cc(CN2CCc3ccccc3C2)cc([N+](=O)[O-])c1O	.	.	.	.	.	.
Cc1ccc(N=Cc2ccc[nH]2)c(O)c1	.	.	.	.	.	75.7
Cc1cc(C)c2c(N)c(C(=O)c3ccccc3)sc2n1	.	.	.	.	.	.
CN(C)CCCN(C(=O)CCc1ccccc1)c1nc2ccc(Br)cc2s1	.	.	.	.	106	.
CCOc1ccc(N2CC(C(=O)Nc3ccncc3)CC2=O)cc1 (stereo not given)	.	.	.	.	.	.
CN(c1cccc(NC(=O)CN(c2ccc(C34CC5CC(CC(C5)C3)C4)cc2)S(C)(=O)=O)c1)S(C)(=O)=O	61	.	.	.	.	.
SMILES	TWEAK Fn14 block	CF NFkB block	HIF-2a inh	KKLEB cytotox	Peg3 promoter	TROY NFkB inh
O=C(CSc1ccc(-c2ccccn2)nn1)c1ccccc1	.	.	.	.	.	.
COc1ccc(S(=O)(=O)N(CCCN2CCOCC2)Cc2cccc(OC)c2OC)cc1	.	.	.	.	.	.
O=c1[nH]c(SCc2nc3c(cnn3-c3ccccc3)c(=O)[nH]2)nc2ccccc12	.	.	.	.	.	.
CCc1ccc(/C=C2\SC(N3CCCC3)=NC2=O)cc1	.	.	.	.	.	58
O=C(c1ccc(Cl)cc1)c1cnc(-c2ccc(Cl)cc2)s1	.	.	.	.	.	.
COc1cccc(CC(=O)OCC(=O)NCCc2ccc(F)cc2)c1	54	.	.	.	.	.
